Most compounds without a hit are left out; they make up all but 2.8% or so of the library.
Pol eta inh-1 – DNA polymerase eta (human) inhibition | Q9Y253 | recombinant Pol eta, fluorescent DNA replication assay | Potency, µM (series often up to 114 µM), without a hit: at the top dose activity change, negative = inhibition, hits mostly inhibitors | 1.2% of 390,000 active | AID 588591; also: potency is read from the fitted curve at half-maximal effect; % is scaled to controls: 0 for no effect and ±100 for the full control effect
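Fluorescent replication assay: 50 nM final substrate added after a 15 min room-temperature compound preincubation with 10 nM enzyme. Signal taken at 0 min and again at 10 min.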
PI5P4K alpha inh – inhibitors of human PI5P4K alpha; PI5P4Kalpha enzyme, ADP-Glo luminescence, 60 min; active compounds read low; P48426; max response, %; 1.2% of 330,000 active; active = max response of -50% or lower; inconclusive = between -30% and -50%; inactive = -30% or higher; also: value at the top dose of about 77 µM; % is scaled to controls: 0 for no effect and ±100 for the full control effect
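ADP-Glo luminescence end-point read after a 60 min room-temperature kinase reaction of PI5P4Kalpha plus substrate, initiated with ATP at 5 microM final. Buffer: 0.038 M HEPES pH 7.4, EGTA, 0.1% CHAPS, 5% DMSO.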
Pol kappa inh-1 – blocks human DNA polymerase kappa activity; Q9UBT6; purified Pol kappa, fluorescent DNA synthesis assay, 10 min; Potency, µM (titrated, usually from 107 µM), without a hit: at the highest dose activity, negative = inhibition, usual class: inhibitors; 0.53% of 400,000 active; also: potency is read from the fitted curve at half-maximal effect; % is scaled to controls: 0 for no effect and ±100 for the full control effect
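Kinetic fluorescence screen: compound preincubated 15 min RT with 10 nM enzyme; 50 nM substrate (final) initiates; reads at 0/10 min.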
FEN1 inh-1 – inhibitors of human flap endonuclease 1; P39748; Recombinant FEN1 flap cleavage, fluorescence, 15 min; Potency, µM (highest dose often 114 µM), for inactives: at the top dose activity change, negative = inhibition, hits mostly inhibitors; 0.35% of 390,000 active; AID 588795; also: potency is read from the fitted curve at half-maximal effect; % is scaled to controls: 0 for no effect and ±100 for the full control effect; nearly all actives have a fitted effect of over 65% in size
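Enzyme 10 nM, 15 min RT preincubation with compound; start with substrate 50 nM final; reads at 0 and 15 min; qHTS titration, four-parameter Hill fit.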
POLB inh – DNA polymerase beta (human) inhibition. AID 485314. 1.3% of 340,000 active. Potency, µM (titrated, usually from 114 µM), without a hit: top-dose activity change, negative = inhibition, hits mostly inhibitors. Pol beta primer extension/strand displacement, fluorescence kinetic; also: potency is read from the fitted curve at half-maximal effect; % is scaled to controls: 0 for no effect and ±100 for the full control effect
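Pol beta (10 nM) was preincubated with compound for 15 min at room temperature. The reaction was then started with 50 nM substrate and read immediately and after a further 10 min at room temperature.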
Pol iota inh – blocks human DNA polymerase iota activity. 1% of 390,000 active. Q9UNA4. Potency, µM (titrated, usually from 115 µM), without a hit: at the top dose activity, negative = inhibition, actives largely listed as inhibitors. AID 588590. Pol iota fluorescent replication assay, 10 min; also: potency is read from the fitted curve at half-maximal effect
Target sequence (Q9UNA4 whole entry, looked up): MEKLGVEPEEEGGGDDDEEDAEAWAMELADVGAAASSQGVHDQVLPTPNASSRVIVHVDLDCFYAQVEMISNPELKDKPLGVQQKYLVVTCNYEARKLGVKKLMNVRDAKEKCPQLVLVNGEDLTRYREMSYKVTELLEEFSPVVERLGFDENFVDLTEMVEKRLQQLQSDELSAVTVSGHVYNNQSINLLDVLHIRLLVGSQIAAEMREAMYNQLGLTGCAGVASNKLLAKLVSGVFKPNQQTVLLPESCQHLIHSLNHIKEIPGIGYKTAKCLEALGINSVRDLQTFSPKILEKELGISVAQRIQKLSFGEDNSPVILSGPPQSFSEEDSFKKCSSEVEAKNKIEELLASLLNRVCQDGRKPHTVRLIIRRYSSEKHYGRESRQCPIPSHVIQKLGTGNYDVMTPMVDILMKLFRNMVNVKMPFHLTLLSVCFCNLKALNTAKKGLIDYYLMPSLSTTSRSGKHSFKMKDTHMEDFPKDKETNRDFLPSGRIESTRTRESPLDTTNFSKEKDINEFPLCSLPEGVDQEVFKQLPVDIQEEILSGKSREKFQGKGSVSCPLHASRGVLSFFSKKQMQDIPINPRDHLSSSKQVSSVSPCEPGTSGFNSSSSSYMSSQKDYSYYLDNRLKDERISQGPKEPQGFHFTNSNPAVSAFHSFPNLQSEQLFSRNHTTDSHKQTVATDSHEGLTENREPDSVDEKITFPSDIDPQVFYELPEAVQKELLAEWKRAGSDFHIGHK
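Pol iota at 10 nM preincubated 15 min with compounds at room temperature; reaction started with fluorescent substrate, 50 nM final. Fluorescence read kinetically at 0 and 10 min; buffer-only wells as negative control.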
TbPGK inh – blocks T. brucei phosphoglycerate kinase. Potency, µM (titrated, usually from 57.5 µM), for the others: at the highest dose activity change, negative = inhibition, hits mostly inhibitors. shares compounds with Pol kappa inh-1. AID 686980. 79% of 500 active. TbPGK coupled GAPDH assay, Kinase-Glo luminescence; also: potency is read from the fitted curve at half-maximal effect; % is scaled to controls: 0 for no effect and ±100 for the full control effect; nearly all actives have a fitted effect of over 65% in size
Pol iota confirm – Inhibitors of human DNA polymerase iota, confirmation; shares compounds with Pol kappa inh-1; Pol iota primer extension, TAMRA/BHQ fluorescence; Potency, µM, usual class: inhibitors; 77% of 1,500 active; also: potency is read from the fitted curve at half-maximal effect
Pol kappa inh-2 – confirmation of human DNA polymerase kappa inhibitors. shares compounds with Pol eta inh-1. purified Pol-kappa, fluorescent strand-displacement substrate. Potency, µM, actives largely listed as inhibitors. 76% of 920 active; also: potency is read from the fitted curve at half-maximal effect
Pol eta inh-2 – Pol eta (human) inhibition, cherry-pick confirmation; shares compounds with Pol eta inh-1; Pol eta primer extension, TAMRA/BHQ fluorescence, 10 min; Potency, µM, hits mostly inhibitors; 64% of 2,600 active; AID 720502; also: potency is read from the fitted curve at half-maximal effect
FEN1 inh-2 – FEN1 inhibition, cherry-pick retest | AID 720498 | Potency, µM, hits mostly inhibitors | FEN1 flap cleavage, TAMRA/BHQ2 fluorogenic DNA substrate | 79% of 880 active | shares compounds with FEN1 inh-1; also: potency is read from the fitted curve at half-maximal effect; nearly all actives have a fitted effect of over 60% in size
ADP-Glo interf – ADP-Glo luciferase interference, PI5P4K counter-screen | Potency, µM (top dose mostly 76.9 µM), without a hit: top-dose activity change, negative = inhibition, most hits filed as inhibitors | ADP-Glo detection counter-screen, luciferase luminescence, no enzyme | 1,100 tested, under 10 active | AID 743285 | shares compounds with PI5P4K alpha inh
Active calls of the source: *; i = inactive; ? = inconclusive; nt = not tested or not shown; [ ] = dose if it differs, or a comment. Unless noted, calls follow the shape of the dose curve; as a rule, active = well fitted curve in the direction sought with a large enough effect; inconclusive = small, poorly fitted or top-dose-only effect, or another doubt; inactive = no such curve, though single readings can be large; an effect the other way counts as inactive or inconclusive.

SMILES	Pol eta inh-1	PI5P4K alpha inh	Pol kappa inh-1	FEN1 inh-1	POLB inh	Pol iota inh	Pol iota confirm	Pol eta inh-2	FEN1 inh-2	ADP-Glo interf	others
COc1cccc(NC(=O)CN(C)C(=O)c2cc3c(s2)CCC3)c1	3.5µM*	-71*	32µM*	-12%	nt	22µM*	34*	76*	nt	-3%
C#CCN1C(=O)S/C(=C\c2ccc(-c3ccc(C(=O)O)cc3C)o2)C1=O	7.1µM*	-57*	18µM*	?	16µM*	8.9µM*	15*	8.5*	?	2%
O=C(NCC1CCCO1)c1sc(=S)n2c1[nH]c(=O)c1ccc(C(=O)N3CCCCC3)cc12 (stereo unspecified)	-14%	nt	-26%	-20%	-21%	?	nt	nt	nt	nt
Cc1ccc2ncnc(NCc3ccco3)c2c1	nt	nt	-18%	-21%	nt	?	nt	nt	nt	nt
COC(=O)CC(c1ccc(OC)c(OC)c1)c1ccc(OC)c(OC)c1	-16%	0	18%	4%	6%	13%	nt	nt	nt	nt
O=C(O)c1ccc(NS(=O)(=O)c2ccc3c(c2)C2C=CCC2C(c2ccccc2F)N3)cc1 (stereo unspecified)	10µM*	-51*	35µM*	40µM*	?	?	38*	19*	30*	-3%
CC(=O)c1ccc(S(=O)(=O)Nc2cccc(-n3cnnn3)c2)cc1	7.9µM*	-67*	?	1%	?	20µM*	75*	30*	nt	-7%
COc1cccc2c1C(=O)c1c(O)c3c(c(O)c1C2=O)CC(O)(C(=O)CO)CC3OC1CC(N(C)C)C(O)C(C)O1 (stereo unspecified)	?	-1	?	18µM*	nt	40µM*	2.7*	27*	34*	nt	Pol kappa inh-2=34*
CC(C)CCN1CCN(Cc2ccc3nsnc3c2)CC1CCO (stereo unspecified)	-2%	-2	-18%	5%	-1%	25%	nt	nt	nt	nt	TbPGK inh=-8%
COc1cc2cc(-c3ccc(O)cc3O)nc(C)c2cc1OC	?	-5	-17%	?	?	?	nt	nt	?	nt
NS(=O)(=O)c1ccc(CCNC(=O)c2ccc3nccnc3c2)cc1	3.2µM*	-68*	32µM*	?	nt	20µM*	17*	12*	?	1%	Pol kappa inh-2=4.2*
COc1ccc(C(=O)C[n+]2cc(Br)cc(Br)c2)cc1	nt	nt	-9%	?	nt	-11%	nt	nt	nt	nt
Cc1cnc(C(=O)OCc2nc3ccsc3c(=O)[nH]2)cn1	10µM*	-65*	79µM*	?	nt	16µM*	27*	21*	nt	-11%
Cc1ccc(-c2cc(C(=O)NCc3ccco3)c3ccccc3n2)o1	7.9µM*	-88*	79µM*	-4%	18µM*	?	?	?	nt	-1%
COc1ccc2c(c1)c(=O)oc1c(C)c(OCc3cc(C(=O)O)oc3C)ccc12	14µM*	-68*	79µM*	?	35µM*	35µM*	?	?	nt	1%
COc1cccc2c1C(=O)c1c(O)c3c(c(O)c1C2=O)C[C@@](O)(C(C)=O)C[C@@H]3O[C@H]1C[C@H](N)[C@H](O)[C@H](C)O1	-12%	1	5.6µM*	i	28µM*	35µM*	17*	67*	34*	nt	Pol kappa inh-2=?
CCCCn1c(N)c(N(CCOC)C(=O)c2cc(-c3ccco3)nc3ccccc23)c(=O)[nH]c1=O	11µM*	-71*	89µM*	-19%	nt	20µM*	?	?	nt	-2%
Cc1ccccc1C(=O)Nc1cccc(C(=O)OCc2cc(=O)n3nc(C4CC4)sc3n2)c1	-15%	nt	-7%[60.1 µM]	5%	18%	21%	nt	nt	nt	nt
Oc1c(Cl)cc(Cl)cc1C=Nc1ccc(N2CCOCC2)cc1	-19%	3	-7%	-1%	31%	174%	nt	nt	nt	nt
NC(=O)NC(CC(=O)NNC(=O)c1cccs1)c1ccc(Cl)cc1 (stereo unspecified)	-11%	-2	-2%	9%	nt	101%	nt	nt	nt	nt
Cc1ccc(/C=C/C(=O)Nc2ccc(N(C)C)cc2)o1	-6%	-15	-3%	-9%	0%	25%	nt	nt	nt	nt
N#Cc1ccc(COC(=O)CC(NC(N)=O)c2ccc(Cl)cc2)cc1 (stereo unspecified)	?	?	-15%	-5%	11%	2%	nt	nt	nt	4%
Cc1cc2[nH]c3c4ccccc4nc(C)c3c2cc1C	-19%	-52*	79µM*	?	nt	14µM*	42*	nt	6.7*	6%
COCCN(C(=O)COC(=O)c1cc2c(s1)CCC2)c1c(N)n(Cc2ccccc2)c(=O)[nH]c1=O	0.71µM*	-87*	4.5µM*	40µM*	nt	3.2µM*	1.9*	2.1*	76*	0%	TbPGK inh=0.82µM*
CCc1nc2sc3ccccc3c(=O)c2c(=O)n1Cc1ccco1	32µM*	-68*	50µM*	?	20µM*	16µM*	?	nt	nt	-5%
CC[C@H](C)[C@H](NC(=O)[C@H](Cc1ccc(O)cc1)NC(=O)[C@@H]1CCCN1C(=O)[C@@H](NC(=O)[C@@H](N)CCCCN)[C@@H](C)CC)C(=O)N[C@@H](CC(C)C)C(=O)O	nt	nt	-2%[60.1 µM]	nt	nt	nt	nt	nt	nt	nt
COc1ccc(S(=O)(=O)N2CCOCC2)cc1NC(=O)c1cccc(-n2cccc2)c1	2.5µM*	-74*	40µM*	-16%	nt	7.1µM*	?	nt	nt	0%
Cc1cc(NC(=O)CSc2cn(CCNC(=O)c3ccccc3)c3ccccc23)no1	?	-76*	11µM*	32µM*	19%	?	8.4*	11*	67*	0%	TbPGK inh=1.2µM*
